# Experimental data: PubChem BioAssay (NCATS)
# Inconclusive results are not listed. A call without a number means that no potency is given here. Active and inactive are the calls of the source. Unless noted, calls come from the whole dose curve; as a rule, active = well fitted curve in the direction sought with a large enough effect; inconclusive = small, poorly fitted or top-dose-only effect, or another doubt; inactive = no such curve, though single readings can be large; an effect the other way counts as inactive or inconclusive.
# Tests used:
# [1] = biological target: Ubiquitin carboxyl-terminal hydrolase 2 (Homo sapiens) (UniProt O75604); experiment: qHTS Validation Assay for Inhibitors of Ubiquitin-specific Protease USP2a Using CHOP2 as the Reporter (AID 463106)
# Ubiquitin carboxyl-terminal hydrolase 2 (Homo sapiens), sequence (O75604 whole entry, looked up): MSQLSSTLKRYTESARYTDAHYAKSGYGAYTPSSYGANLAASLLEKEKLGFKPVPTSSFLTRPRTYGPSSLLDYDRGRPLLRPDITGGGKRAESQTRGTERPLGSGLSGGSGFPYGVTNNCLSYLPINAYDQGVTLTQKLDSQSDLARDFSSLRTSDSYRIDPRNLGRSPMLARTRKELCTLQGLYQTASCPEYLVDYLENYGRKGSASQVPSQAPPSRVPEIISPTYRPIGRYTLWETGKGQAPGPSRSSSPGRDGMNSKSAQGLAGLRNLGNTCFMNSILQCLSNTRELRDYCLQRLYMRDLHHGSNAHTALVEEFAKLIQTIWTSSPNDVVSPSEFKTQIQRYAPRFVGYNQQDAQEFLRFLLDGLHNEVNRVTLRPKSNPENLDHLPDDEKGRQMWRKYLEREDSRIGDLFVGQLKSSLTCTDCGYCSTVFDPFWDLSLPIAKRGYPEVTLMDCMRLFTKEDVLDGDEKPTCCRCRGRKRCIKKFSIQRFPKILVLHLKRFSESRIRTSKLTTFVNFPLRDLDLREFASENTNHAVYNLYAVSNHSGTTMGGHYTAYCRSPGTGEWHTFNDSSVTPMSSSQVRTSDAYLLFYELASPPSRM
# In short: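 10nM USP2 core + cpd, 30min RT; add 25nM Ub-CHOP2/25nM substrate; 60min RT; FI 485/531nm. Buffer Tris pH 8.0, CaCl2, BME, CHAPS. Norm. to NEM = 100% inhibition; time-zero read flags fluorescent artifacts.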
# [2] = biological target: DNA polymerase III PolC-type (Bacillus subtilis (strain 168)) (UniProt P13267); experiment: qHTS Validation Assay for the Inhibitors of DNA Replication in Gram-Positive Bacteria (AID 485295);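 note: reconstituted holoenzyme with PolC plus beta clamp SSB and primase; PicoGreen fluorescence of double-stranded DNA made on primed circular M13 template; series mostly up to about 57 µM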
# DNA polymerase III PolC-type (Bacillus subtilis (strain 168)), sequence (P13267 whole entry, looked up): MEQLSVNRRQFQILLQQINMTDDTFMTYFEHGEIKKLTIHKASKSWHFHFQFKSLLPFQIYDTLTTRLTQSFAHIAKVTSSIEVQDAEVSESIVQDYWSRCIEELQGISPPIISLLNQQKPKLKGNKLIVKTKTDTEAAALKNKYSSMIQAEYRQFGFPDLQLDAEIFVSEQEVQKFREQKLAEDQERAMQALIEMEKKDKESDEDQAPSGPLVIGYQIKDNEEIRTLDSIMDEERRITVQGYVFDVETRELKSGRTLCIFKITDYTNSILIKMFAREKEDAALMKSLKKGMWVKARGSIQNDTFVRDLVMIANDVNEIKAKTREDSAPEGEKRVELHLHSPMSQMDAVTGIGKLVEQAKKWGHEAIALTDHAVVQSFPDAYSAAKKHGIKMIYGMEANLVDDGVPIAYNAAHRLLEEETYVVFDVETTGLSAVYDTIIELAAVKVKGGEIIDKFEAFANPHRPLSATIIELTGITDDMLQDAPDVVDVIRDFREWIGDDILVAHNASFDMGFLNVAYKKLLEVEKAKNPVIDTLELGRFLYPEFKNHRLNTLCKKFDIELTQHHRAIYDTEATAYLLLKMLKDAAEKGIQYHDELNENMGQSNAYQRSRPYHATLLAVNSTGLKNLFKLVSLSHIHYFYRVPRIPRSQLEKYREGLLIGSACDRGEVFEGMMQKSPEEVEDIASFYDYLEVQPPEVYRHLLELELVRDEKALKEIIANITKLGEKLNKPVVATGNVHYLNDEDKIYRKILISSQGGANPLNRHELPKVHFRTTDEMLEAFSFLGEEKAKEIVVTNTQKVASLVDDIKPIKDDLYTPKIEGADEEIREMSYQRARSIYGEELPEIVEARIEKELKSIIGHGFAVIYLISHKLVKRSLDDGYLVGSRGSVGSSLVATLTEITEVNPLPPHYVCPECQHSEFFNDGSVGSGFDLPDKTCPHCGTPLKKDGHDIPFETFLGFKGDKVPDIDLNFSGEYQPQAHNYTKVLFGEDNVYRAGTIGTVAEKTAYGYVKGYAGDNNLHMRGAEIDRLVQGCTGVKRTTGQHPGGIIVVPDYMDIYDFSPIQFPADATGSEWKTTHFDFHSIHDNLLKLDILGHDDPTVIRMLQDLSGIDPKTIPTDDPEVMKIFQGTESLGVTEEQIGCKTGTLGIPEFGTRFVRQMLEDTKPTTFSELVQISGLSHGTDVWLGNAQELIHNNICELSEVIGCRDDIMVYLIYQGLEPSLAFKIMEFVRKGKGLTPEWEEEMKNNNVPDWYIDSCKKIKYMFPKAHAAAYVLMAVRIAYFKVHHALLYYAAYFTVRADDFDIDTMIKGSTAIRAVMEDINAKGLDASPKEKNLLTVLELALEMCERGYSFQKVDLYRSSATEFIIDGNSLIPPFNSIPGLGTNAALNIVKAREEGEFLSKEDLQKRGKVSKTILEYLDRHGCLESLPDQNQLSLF
# In short: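 Inhibition of DNA synthesis by the reconstituted PolC holoenzyme, monitored through PicoGreen staining of dsDNA formed from ssM13Gori, dNTPs and NTPs, with compound preincubation and room-temperature reaction.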
# [3] = biological target: Tumor susceptibility gene 101 protein (Homo sapiens) (UniProt Q99816); experiment: qHTS Validation Assay for Iinhibitors of HIV-1 Budding by Blocking the Interaction of PTAP/TSG101 (AID 485342; calls by dose curve)
# Tumor susceptibility gene 101 protein (Homo sapiens), sequence (Q99816 whole entry, looked up, the tested form may be a part): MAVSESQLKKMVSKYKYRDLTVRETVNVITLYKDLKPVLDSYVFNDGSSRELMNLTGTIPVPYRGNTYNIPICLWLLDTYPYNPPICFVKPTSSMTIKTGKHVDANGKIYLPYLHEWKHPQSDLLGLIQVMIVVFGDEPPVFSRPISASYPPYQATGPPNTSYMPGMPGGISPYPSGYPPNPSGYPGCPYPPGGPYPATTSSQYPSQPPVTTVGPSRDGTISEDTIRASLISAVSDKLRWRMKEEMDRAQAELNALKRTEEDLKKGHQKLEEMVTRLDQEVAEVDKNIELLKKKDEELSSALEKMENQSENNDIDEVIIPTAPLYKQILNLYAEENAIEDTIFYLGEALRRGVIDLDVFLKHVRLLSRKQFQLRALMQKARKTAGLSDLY
# In short: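 Compound wells held the Tsg101 binding domain (10 uM) and a FITC-conjugated PTAP peptide (50 nM) in buffer at pH 7.5 containing 0.15 M NaCl and 0.01% Tween 20; polarization was recorded after 20 min, r.t.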
# [4] = qHTS Validation Assay to Find Inhibitors of Chronic Active B-Cell Receptor Signaling (AID 485345; active = well fitted curve in the direction sought with a large enough effect in the main read-out, with a control signal flat, not every such curve was filed as active)
# In short: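 Read-out: ratio of filter-corrected green (IkappaBalpha fusion) to red (native) luciferase signal in doxycycline-induced TMD8 cells after 4 h at 37C. Titration spanned 46 uM–3 nM; Data were normalised to basal cells and 10 uM MG-132 wells.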
# [5] = biological target: Beta-2 adrenergic receptor (Homo sapiens) (UniProt P07550); experiment: qHTS validation assay of beta-arrestin-biased ligands of beta2-adrenergic receptor (AID 485366)
# Beta-2 adrenergic receptor (Homo sapiens), sequence (P07550 whole entry, looked up): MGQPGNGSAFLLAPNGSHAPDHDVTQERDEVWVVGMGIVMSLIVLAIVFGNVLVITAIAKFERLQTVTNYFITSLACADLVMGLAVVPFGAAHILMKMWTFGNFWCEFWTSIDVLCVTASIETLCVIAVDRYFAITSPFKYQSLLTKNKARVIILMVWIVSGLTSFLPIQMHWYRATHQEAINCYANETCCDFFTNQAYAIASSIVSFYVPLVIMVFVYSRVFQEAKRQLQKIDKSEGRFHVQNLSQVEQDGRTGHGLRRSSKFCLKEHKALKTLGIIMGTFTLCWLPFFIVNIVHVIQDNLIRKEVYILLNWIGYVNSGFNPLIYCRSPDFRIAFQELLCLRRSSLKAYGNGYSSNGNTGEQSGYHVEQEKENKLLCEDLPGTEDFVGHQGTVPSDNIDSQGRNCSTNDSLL
# In short: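 Arrestin-recruitment (Tango) reporter: ligand-bound beta2-AR recruits beta-arrestin, releasing tTA, which upregulates luciferase. Titrations of up to 46 microM incubated 18 hr at 37 degrees C before luminescent readout.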
# [6] = Quantitative high throughput screen for delayed death inhibitors of the malarial parasite plastid, 96 hour incubation (AID 488745); note: nearly all actives have a fitted effect of over 70% in size; note: potency is the fitted concentration of half-maximal effect
# In short: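 Infected erythrocytes were added to compound in Albumax-supplemented RPMI 1640 at 0.1% parasitemia and 2% hematocrit (final), incubated 96 h at 37 C under 5% CO2, then luciferase reagent was added and luminescence measured.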
# [7] = Quantitative high throughput screen for delayed death inhibitors of the malarial parasite plastid, 48 hour incubation (AID 488752); note: nearly all actives have a fitted effect of over 65% in size
# In short: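 Readout is firefly luciferase luminescence from a reporter integrated into the parasite genome, with lower signal taken as inhibited growth. Infected red cells (0.1% parasitemia, 2% hematocrit final) are cultured with compound for one 48 h cycle at 37 C.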
# [8] = biological target: Thioredoxin reductase 1, cytoplasmic (Rattus norvegicus) (UniProt O89049); experiment: qHTS Assay for Substrates of Mammalian Selenoprotein Thioredoxin Reductase 1 (TrxR1) (AID 488772);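 note: NADPH fluorescence in the first read after selenite addition and not the 8 min delta; a drop in NADPH fluorescence below the no-compound background marks a TrxR1 substrate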; note: potency is the fitted concentration of half-maximal effect
# Thioredoxin reductase 1, cytoplasmic (Rattus norvegicus), sequence (O89049 whole entry, looked up): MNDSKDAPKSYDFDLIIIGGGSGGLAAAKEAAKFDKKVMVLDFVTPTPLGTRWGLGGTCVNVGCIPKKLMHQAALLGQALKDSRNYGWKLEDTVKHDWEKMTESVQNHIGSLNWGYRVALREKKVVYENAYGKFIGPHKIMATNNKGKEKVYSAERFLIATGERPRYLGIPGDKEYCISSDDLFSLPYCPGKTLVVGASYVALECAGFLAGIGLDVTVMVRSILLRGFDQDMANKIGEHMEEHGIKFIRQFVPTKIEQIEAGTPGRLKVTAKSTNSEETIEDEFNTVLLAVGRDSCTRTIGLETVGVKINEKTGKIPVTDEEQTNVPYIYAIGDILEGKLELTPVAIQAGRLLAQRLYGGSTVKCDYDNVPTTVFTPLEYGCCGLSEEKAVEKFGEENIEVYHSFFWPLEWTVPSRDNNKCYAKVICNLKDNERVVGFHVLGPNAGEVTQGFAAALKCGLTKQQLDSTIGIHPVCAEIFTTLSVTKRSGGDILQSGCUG
# In short: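 Quantitative HTS in Tris-HCl buffer at pH 7.5 with EDTA and Tween-20, using rat TrxR1, 400 uM NADPH and 400 uM selenite (final). A fall in initial NADPH fluorescence relative to background marked substrate behaviour.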
# [9] = biological target: Thioredoxin reductase 1, cytoplasmic (Rattus norvegicus) (UniProt O89049); experiment: qHTS Assay for Inhibitors of Mammalian Selenoprotein Thioredoxin Reductase 1 (TrxR1) (AID 488773); settings: Potency: inhibition; note: nearly all actives have a fitted effect of over 40% in size; note: potency is the fitted concentration of half-maximal effect
# In short: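 Steps: enzyme (90 nM) plus NADPH (400 uM final), 5 min at ~22 deg C; compound added, 15 min; selenite (400 uM final) added; fluorescence followed for 8 min. Concentration-response curves derived from the normalized delta values.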
# [10] = biological target: Flap endonuclease 1 (Homo sapiens) (UniProt P39748); experiment: qHTS Validation Assay for the Inhibitors of Human Flap endonuclease 1 (FEN1) (AID 488816)
# Flap endonuclease 1 (Homo sapiens), sequence (P39748 whole entry, looked up): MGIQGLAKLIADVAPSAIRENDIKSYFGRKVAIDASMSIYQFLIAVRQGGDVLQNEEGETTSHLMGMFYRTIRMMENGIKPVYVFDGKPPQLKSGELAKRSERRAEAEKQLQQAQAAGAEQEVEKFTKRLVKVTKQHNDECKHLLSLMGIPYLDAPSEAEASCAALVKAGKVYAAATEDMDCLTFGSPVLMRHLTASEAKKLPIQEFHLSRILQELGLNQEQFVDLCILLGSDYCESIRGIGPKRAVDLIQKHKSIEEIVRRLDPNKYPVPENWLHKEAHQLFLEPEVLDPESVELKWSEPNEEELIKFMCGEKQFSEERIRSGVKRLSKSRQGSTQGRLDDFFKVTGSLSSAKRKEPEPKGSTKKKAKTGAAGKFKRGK
# In short: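 Readings taken at 0 and 15 min after starting the reaction with 50 nM (final) substrate supplied the signal. Compounds had first sat with 10 nM FEN1 reagent for 15 min at room temperature. Values come from Hill-equation concentration-response fits.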
Compound,outcome [1],outcome [2],outcome [3],outcome [4],outcome [5],Potency [6],outcome [7],Potency [8],Potency [9],outcome [10]
CC(C)NCC(O)COc1cccc2[nH]ccc12 (configuration not stated),inactive,inactive,inactive,inactive,inactive,inactive,inactive,inactive,inactive,
CCN(CC)CCOC(=O)c1ccc(N)cc1,inactive,inactive,inactive,inactive,inactive,inactive,inactive,inactive,inactive,inactive
CC/C(=C(\c1ccccc1)c1ccc(OCCN(C)C)cc1)c1ccccc1,inactive,,inactive,,,13.1 µM (active),,inactive,inactive,inactive
Clc1ccc(Cn2c(CN3CCCC3)nc3ccccc32)cc1,inactive,inactive,inactive,inactive,inactive,,inactive,inactive,inactive,inactive
COc1ccc(Cc2nccc3cc(OC)c(OC)cc23)cc1OC,inactive,inactive,inactive,,inactive,,,inactive,,
CCN(CC)C(=O)c1ccc(O)c(OC)c1,inactive,inactive,inactive,inactive,inactive,inactive,inactive,inactive,inactive,
CC(=O)c1ccc(S(=O)(=O)NC(=O)NC2CCCCC2)cc1,inactive,inactive,inactive,inactive,inactive,inactive,inactive,inactive,inactive,
CCCCCN(C)CCC(O)(P(=O)(O)O)P(=O)(O)O,inactive,inactive,inactive,inactive,inactive,,,inactive,inactive,inactive
CC(=O)O[C@]1(C(C)=O)CC[C@H]2[C@@H]3C=C(Cl)C4=CC(=O)[C@@H]5C[C@@H]5[C@]4(C)[C@H]3CC[C@@]21C,inactive,inactive,inactive,inactive,inactive,,,inactive,inactive,inactive
O=C1NC(=O)C(c2ccccc2)(c2ccccc2)N1,inactive,inactive,inactive,inactive,inactive,inactive,inactive,inactive,inactive,inactive
CC(C)(C)c1ccc(C(O)CCCN2CCC(C(O)(c3ccccc3)c3ccccc3)CC2)cc1 (configuration not stated),inactive,inactive,inactive,inactive,inactive,inactive,inactive,inactive,inactive,
COc1ccccc1N1CCN(CCCNc2cc(=O)n(C)c(=O)n2C)CC1,inactive,inactive,inactive,inactive,inactive,,inactive,inactive,,inactive
C[N+](C)(C)CC(=O)O,inactive,inactive,inactive,inactive,inactive,,,inactive,inactive,
CC(=O)CCCCn1c(=O)c2c(ncn2C)n(C)c1=O,inactive,inactive,inactive,inactive,inactive,inactive,inactive,inactive,inactive,
CN(C)CCC(c1ccccc1)c1ccccn1 (configuration not stated),inactive,inactive,inactive,inactive,inactive,inactive,inactive,inactive,inactive,
COc1cccc(-c2cc(=O)c3ccccc3o2)c1N,inactive,inactive,inactive,inactive,inactive,,,inactive,inactive,inactive
NCCS,inactive,inactive,inactive,inactive,inactive,inactive,inactive,,inactive,inactive
C[N+](C)(C)CCCCCC[N+](C)(C)C,inactive,inactive,inactive,inactive,inactive,inactive,inactive,inactive,inactive,inactive

Compound,outcome [1],outcome [2],outcome [3],outcome [4],outcome [5],Potency [6],outcome [7],Potency [8],Potency [9],outcome [10]
CCN(CC)CCNC(=O)c1ccc(N)cc1,,inactive,inactive,inactive,inactive,inactive,inactive,inactive,inactive,
CCN1CCC[C@H]1CNC(=O)c1cc(S(N)(=O)=O)ccc1OC,inactive,inactive,inactive,inactive,inactive,inactive,inactive,inactive,inactive,inactive
CC(C)OC(=O)C(C)(C)Oc1ccc(C(=O)c2ccc(Cl)cc2)cc1,inactive,inactive,inactive,,inactive,,,inactive,inactive,inactive
CC(=O)N[C@@H](CS)C(=O)O,inactive,inactive,inactive,inactive,inactive,inactive,inactive,inactive,inactive,inactive
O=c1cc(-c2ccc(O)cc2)oc2cc(O)cc(O)c12,inactive,inactive,inactive,,inactive,,,inactive,inactive,inactive
CCn1cc(C(=O)O)c(=O)c2ccc(C)nc21,inactive,inactive,inactive,inactive,inactive,,,inactive,inactive,
CC1(C)CCC2=C(O1)c1ccccc1C(=O)C2=O,inactive,inactive,inactive,,inactive,,,18.9 µM (active),,inactive
CC1=C(/C=C/C(C)=C/C=C/C(C)=C/C(=O)Nc2ccc(O)cc2)C(C)(C)CCC1,inactive,inactive,inactive,,inactive,,,,,inactive
Clc1ccc(C(c2ccc(Cl)cc2)n2cc[n+](CC(OCc3ccc(Cl)cc3Cl)c3ccc(Cl)cc3Cl)c2)cc1 (configuration not stated),,inactive,inactive,inactive,inactive,,,inactive,inactive,
CCCCC1C(=O)N(c2ccccc2)N(c2ccccc2)C1=O,inactive,inactive,inactive,inactive,inactive,,,inactive,inactive,inactive
O=C(O)CCc1nc(-c2ccccc2)c(-c2ccccc2)o1,inactive,inactive,inactive,inactive,inactive,inactive,inactive,inactive,inactive,
Cc1cccc(C)c1OCC(C)N (configuration not stated),inactive,inactive,inactive,inactive,inactive,inactive,inactive,inactive,inactive,inactive
O=C(NCCN1CCOCC1)c1ccc(Cl)cc1,inactive,inactive,inactive,inactive,inactive,,,inactive,inactive,
NC(N)=Nc1nc(CSCC/C(N)=N/S(N)(=O)=O)cs1,inactive,inactive,inactive,inactive,inactive,inactive,inactive,inactive,inactive,inactive
O=C1NCC2(CCN(CCc3ccccc3)CC2)O1,inactive,inactive,inactive,inactive,inactive,inactive,inactive,inactive,inactive,inactive
CCCNC(=O)NS(=O)(=O)c1ccc(Cl)cc1,inactive,inactive,inactive,inactive,inactive,inactive,inactive,inactive,inactive,inactive
COC(=O)[C@@H]1[C@H]2C[C@H]3c4[nH]c5ccccc5c4CCN3C[C@@H]2CC[C@@H]1O,inactive,inactive,inactive,,inactive,inactive,inactive,inactive,inactive,
O=c1c(-c2ccc(O)cc2)coc2cc(O)ccc12,inactive,inactive,inactive,,inactive,,,inactive,8.44 µM (active),inactive
